# KCC2 mod: KCC2 (human) Cl- transport modulation; Q9H2X9; KCC2 cells, thallium flux FluoZin-2 fluorescence; B-score of Tl+ flux slope (higher = more flux/activation; lower = inhibition) at 10 µM; 2.2% of 190,000 active; AID 1456;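 active = thallium flux slope and its plate-corrected score both differing from the plate sample mean at a set confidence after two filtering rounds, in either direction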;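 note: slope of fluorescence scaled to starting intensity during 10 to 20 s after thallium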
# WT yeast gro inh: growth inhibition of WT yeast, mitochondrial fusion screen; mitochondrial fusion phenotypic screen, WT strain; inhibition, % at 10 µM; 2.1% of 190,000 active; AID 1362; in the data active = inhibition above about 58%; tested in S. cerevisiae
# Lmaj promast: reduces viability of Leishmania major promastigotes. resazurin fluorescence viability. inhibition, % at 10 µM. 9% of 200,000 active; in the data active = inhibition above about 50%;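 note: promastigotes grown with compound for 44 hours at 28 °C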
# m-calpain inh: calpain II (pig) inhibition; purified calpain II, fluorogenic peptide substrate, 30 min; inhibition, % at 16 µM; 0.37% of 220,000 active; AID 1236;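 active = inhibition above about 50%, limit read from the data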
# ROMK mod: modulators of human ROMK potassium channel | P48048 | Tet-inducible ROMK, thallium flux fluorescence; actives lie on both sides | B-score at 10 µM | 2% of 130,000 active | AID 1918;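 active = signal ratio slope over the read window, or its plate-corrected B-score, at least 3 SD from the plate mean, either direction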;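 note: B-score of the F/F0 ratio slope over 7 to 12 s after thallium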
# Target sequence (P48048 whole entry, looked up): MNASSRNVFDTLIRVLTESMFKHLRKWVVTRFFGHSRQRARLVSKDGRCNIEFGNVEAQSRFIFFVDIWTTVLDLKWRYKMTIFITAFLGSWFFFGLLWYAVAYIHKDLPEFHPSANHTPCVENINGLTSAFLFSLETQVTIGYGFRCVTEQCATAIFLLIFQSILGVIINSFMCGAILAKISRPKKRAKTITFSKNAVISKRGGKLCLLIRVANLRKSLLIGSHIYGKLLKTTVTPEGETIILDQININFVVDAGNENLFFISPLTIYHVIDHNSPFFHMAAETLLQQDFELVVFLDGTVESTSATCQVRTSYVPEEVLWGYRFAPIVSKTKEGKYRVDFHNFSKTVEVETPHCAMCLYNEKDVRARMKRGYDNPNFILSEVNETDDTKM
# KCC2 sec1: KCC2 (human) modulation, secondary assay | HEK293-KCC2, thallium flux, FluoZin2 fluorescence; active compounds read high | normalised thallium flux (F/F0 slope) at 10 µM | shares compounds with KCC2 mod | 15% of 3,700 active | AID 1713;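 active = thallium flux slope above the same plate's solvent-only control mean plus 3 SD; inconclusive = the two replicate wells disagree; inactive = no significant difference from solvent-only control wells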
# KCC2 bumet counter: thallium flux persisting under bumetanide in KCC2 cells, counter-screen secondary assay; shares compounds with KCC2 mod; HEK293-KCC2 + bumetanide/ouabain, thallium flux FluoZin2; active compounds read high; normalized thallium flux at 10 µM; 49% of 3,700 active;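 active = thallium entry rate above the same plate's blocked-transporter control wells by more than 3 SD; inconclusive = the two repeat wells disagree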;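 note: raw slope of fluorescence over initial fluorescence between 10 and 20 s after thallium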
# KCC2 sec2: KCC2 (human) modulation, second secondary assay | HEK293-KCC2, thallium flux FluoZin2 fluorescence; actives lie on both sides; F/F0 rise rate, 10–20 s post-thallium | shares compounds with KCC2 mod | normalized thallium flux at 10 µM | 23% of 3,700 active;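 active = thallium flux slope more than 3 SD above or below the plate's solvent-only control mean, mostly below; inconclusive = the two repeat wells disagreed; inactive = no significant shift from solvent-only controls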;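 note: raw slope with 0.1% DMSO as baseline and bumetanide as block control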
# HEK counter1: parental HEK flux effect, counter-screen; shares compounds with KCC2 mod; 46% of 3,700 active; HEK293 parental cells, thallium flux FluoZin2, ouabain; baseline-ratio fluorescence slope, 10–20 s after thallium; AID 1716; thallium flux rate (normalised fluorescence) at 10 µM;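 active = thallium flux rate significantly above the same plate's solvent-only control wells, beyond their mean plus 3 SD; inconclusive = the two replicate wells gave conflicting results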
# KCC2 ouabain: confirmation of human KCC2 modulators with ouabain | shares compounds with KCC2 mod | HEK293-KCC2, thallium flux FluoZin2 fluorescence; bidirectional: low = inhibitor, high = activator | raw Tl+ flux slope (below DMSO = inhibition, above = activation) at 10 µM | 48% of 3,700 active | AID 1717;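 active = thallium flux slope beyond 3 SD from same-plate DMSO control mean in most replicates, usually higher, sometimes lower; inconclusive = repeat tests gave conflicting results; inactive = no significant difference from controls in most replicates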;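 note: slope of initial-normalized fluorescence between seconds 10 and 20 after thallium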
# HEK counter2: acts in parental HEK cells, second KCC2 counter-screen; shares compounds with KCC2 mod; AID 1718; 33% of 3,700 active; thallium flux slope at 10 µM; HEK293 parental, thallium flux FluoZin-2 fluorescence slope;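 active = thallium flux slope above the same plate's solvent-control mean plus 3 SD in both duplicate wells; inconclusive = duplicate wells that disagreed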;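 note: run without ouabain in cells lacking the KCC2 cotransporter; slope of fluorescence scaled to its starting value between 10 and 20 s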
# An asterisk follows results filed as active; ? = inconclusive; / = no result shown. A selection: hits, their analogues and other compounds. The true share with any hit is near 12%.
SMILES,KCC2 mod,WT yeast gro inh,Lmaj promast,m-calpain inh,ROMK mod,KCC2 sec1,KCC2 bumet counter,KCC2 sec2,HEK counter1,KCC2 ouabain,HEK counter2
CC(=O)Nc1ccc(NC(=O)CCNS(=O)(=O)c2cccc3nsnc23)cc1,1.3,-7,-2,-13,-0.3,/,/,/,/,/,/
CN(C)c1ccc(CN(C(=O)c2ccc(Cl)c([N+](=O)[O-])c2)C2CCS(=O)(=O)C2)cc1 (centres undefined),0.044,/,/,1,/,/,/,/,/,/,/
Cc1cn([C@H]2C[C@H](N=[N+]=[N-])[C@@H](CO)O2)c(=O)[nH]c1=O,-0.82,-1,-3,1,/,/,/,/,/,/,/
Cc1cc(CN(C)C(=O)CC2C(=O)NCCN2Cc2c(F)cccc2Cl)on1 (centres undefined),7.9*,/,/,18,/,0.016,0.0048,0.028,0.0076,0.016,0.01
Cc1ccc(NC(=O)CCNS(=O)(=O)c2cc(Br)cnc2N)cc1Cl,1.2,-5,35,2,0.34,/,/,/,/,/,/
Cc1ccc(-c2ccc(S(=O)(=O)NCC3CCCO3)cc2)cc1 (centres undefined),-4.9*,8,-7,4,-0.65,0.0054,0.0041,0.026*,0.0078,?,0.011
S=C(Nc1ccccc1)N1CCN(C/C=C/c2ccccc2)CC1,-2,23,39,14,-0.8,/,/,/,/,/,/
COc1ccc(Nc2nnc(SCc3cc(=O)n4ccsc4n3)s2)cc1,-5.2*,-5,-1,-46,/,0.011,0.0065,0.03*,0.0036,0.017*,0.012
O=C(c1ccc(Br)o1)N1CCN(Cc2ccc3c(c2)OCO3)CC1,/,12,9,-6,-0.12,/,/,/,/,/,/
CCOc1ccc(/C=N/Nc2cc(C)nc(N3CCOCC3)n2)cc1,0.38,/,/,-11,/,/,/,/,/,/,/
FC(F)(F)c1ccc(Cl)c(NC(=S)N/N=C/c2ccccc2C(F)(F)F)c1,4.9*,2,49,-3,0.63,0.0073,0.014*,?,0.014*,?,0.013*
Cc1cccnc1Nc1nc(-c2ccc(O)cc2)cs1,/,54,99*,25,-1.7,0.0095,0.0056,0.03,0.0074,0.018,?
O=C(c1ccc(CSc2nc3ccncc3[nH]2)cc1)N1CCCCCC1,0.41,/,/,2,/,/,/,/,/,/,/
C=CCNc1cnn(-c2ccccc2)c(=O)c1Cl,-0.19,0,-10,-18,0.33,/,/,/,/,/,/
CCSc1oc(-c2ccco2)nc1S(=O)(=O)c1ccccc1,6.5*,2,6,-18,/,0.0097,0.0049,0.034,0.0041,0.02,0.012
Cn1nccc1C(=O)OCC(=O)Nc1nc(-c2ccccc2)cs1,-5.3*,15,28,-27,/,0.016,0.0049,0.022*,0.0076,0.015,0.01
Cc1nc(CC(=O)Nc2nc(-c3ccccc3)cs2)cs1,-3.4*,-4,14,-25,/,0.0086,0.0056,?,0.0086,0.017*,0.012
O=S(=O)(c1ccc(N2CCN(S(=O)(=O)c3ccc4c(c3)OCCO4)CC2)nc1)N1CCCC1,0.047,3,18,-45,-0.16,/,/,/,/,/,/
Cc1cc(C(=O)Nc2nc3c(s2)CCCC3)no1,4.4*,21,0,-6,/,0.011,0.015*,0.034,0.0091*,0.024,?
CCn1c(=O)n(CC)c2cc(S(=O)(=O)N3CCC(c4ccccc4)CC3)ccc21,/,4,-6,-12,-2.5,0.0062,0.0047,0.025*,0.007,0.017*,0.01
CN(C)C(CNC(=O)CSc1nnc(-c2ccco2)o1)c1ccccc1 (centres undefined),0.18,12,-4,9,1.3,/,/,/,/,/,/
CCN(c1ccccc1)P(=O)(Nc1ccccc1)Nc1ccccc1,0.77,/,/,14,-0.42,/,/,/,/,/,/
CN(Cc1ccccc1)C(=O)CSc1nc2ccccc2c(=O)n1Cc1ccco1,-3.5*,24,45,5,/,0.0072,0.0031*,0.026*,0.0058*,0.015*,?
CC(C)(C)c1ccc(OCCNC(=O)Cc2ccc(F)cc2)cc1,0.15,-7,-6,0,-0.87,/,/,/,/,/,/
CCOC(=O)CSCC(=O)N1N=C(c2cccs2)CC1c1ccc(F)cc1 (centres undefined),-0.17,-8,11,18,/,/,/,/,/,/,/
SMILES,KCC2 mod,WT yeast gro inh,Lmaj promast,m-calpain inh,ROMK mod,KCC2 sec1,KCC2 bumet counter,KCC2 sec2,HEK counter1,KCC2 ouabain,HEK counter2
O=C(O)c1cc(N/N=C/C=C/c2ccccc2)ccc1Cl,0.76,-8,-15,-67,0.79,/,/,/,/,/,/
Cc1ccc(/C=c2\s/c(=C(/C#N)C(=O)N3CCCC3)n(Cc3ccco3)c2=O)s1,8.2*,48,-1,-251,/,0.018,0.0048,0.025*,0.007,0.014,0.0099
O=C(O)c1ccccc1C(=O)c1ccc(N2CCCC2)c([N+](=O)[O-])c1,0.94,2,-1,-8,0.044,/,/,/,/,/,/
Cc1occc1-c1nnc(SCC(=O)N2CCOCC2)n1Cc1ccco1,6.4*,-12,10,-14,0.016,0.0092,0.0062,0.035,0.008,0.022,0.01
COCCNC(=O)COC(=O)c1ccc(OCC(=O)Nc2ccccc2OC)c(OC)c1,-0.05,-16,1,-12,0.89,/,/,/,/,/,/
CCOC(=O)c1c(C)nc2c(c1-c1cc(OC)ccc1OC)C(=O)CC(C)(C)C2,0.73,/,/,3,0.87,/,/,/,/,/,/
COc1ccc(S(=O)(=O)N2CCCCCC2)cc1N,0.66,-9,-13,1,0.033,/,/,/,/,/,/
COC(=O)c1c(NC(=S)Nc2cc(OC)c(Cl)cc2OC)sc2c1CCCCC2,6.9*,0,-1,-1,0.31,0.015*,0.025*,0.034,0.011*,0.024,?
COC(=O)CNC(=O)c1ccc(NS(=O)(=O)c2cc([N+](=O)[O-])ccc2Cl)cc1,/,/,/,14,/,/,/,/,/,/,/
CCOC(=O)Cc1csc(NC(=S)NC(=O)CC(C)C)n1,8.8*,22,54*,36,-0.14,?,0.04*,0.03,0.014*,0.036*,0.011*
COc1ccc(OC)c(NC(=O)c2cc(S(=O)(=O)NCc3ccco3)ccc2F)c1,-0.88,-3,6,-20,/,/,/,/,/,/,/
Clc1ccc(-c2csc(NNC3=NCCCCC3)n2)cc1,-4.4*,31,6,3,/,?,0.0064,0.03,0.0073,0.019*,0.0095
CCc1cc(C(=O)OC)c(NC(=O)CC2SC(=NC)N(C)C2=O)s1 (centres undefined),-0.49,6,-6,17,-0.51,/,/,/,/,/,/

# Screening data: PubChem BioAssay, several laboratories
